# NR3A LBD binder – modulators (binders) of human NR3A ligand-binding domain. NR3A LBD differential scanning fluorimetry, Tm shift; 0% = protein alone, 100% = glycine-bound protein. Tm shift relative to glycine control, % at 25 µM. actives 2.5% (n = 340,000);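 active = melting temperature shift of at least 10% of the positive control shift, at one fixed dose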
# UBC13 inh – inhibitors of human UBC13 polyubiquitin chain formation; TR-FRET; inhibition, % at 20 µM; actives 0.47% (n = 330,000); AID 485273; in the data active = inhibition above about 45%, passing the limit was not always enough
# Target sequence (P61088 whole entry, looked up): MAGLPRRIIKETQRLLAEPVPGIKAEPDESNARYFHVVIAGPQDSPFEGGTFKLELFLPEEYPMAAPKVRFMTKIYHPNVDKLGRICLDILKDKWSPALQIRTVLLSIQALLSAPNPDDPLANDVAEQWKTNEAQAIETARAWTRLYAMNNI
# Yeast superoxide – yeast age-related superoxide inhibition as caloric restriction mimetic; S. cerevisiae aged cells, superoxide DHE fluorescence; active compounds read low; superoxide response (% of plate mean), % at 10 µM; actives 0.18% (n = 330,000); AID 2690;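 active = superoxide response under a set limit, about three screen SD below normal, cut at about 65% in these data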;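 note: yeast aged for seven days with compound at 30 °C before DHE staining; 100% = average MFI of all compound-treated wells on the plate with controls excluded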
# dFosB activator – enhances mouse delta FosB homodimer DNA binding; P13346; activation, % at 25 µM; purified delta FosB, TAMRA-CDK5 oligo fluorescence polarization; percent of positive-control signal above neutral wells; AID 493131; actives 0.99% (n = 340,000);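 active = mean activation above about 17%, with every replicate also reaching it, limit read from the data, passing the limit was not always enough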
# Target sequence (P13346 whole entry, looked up): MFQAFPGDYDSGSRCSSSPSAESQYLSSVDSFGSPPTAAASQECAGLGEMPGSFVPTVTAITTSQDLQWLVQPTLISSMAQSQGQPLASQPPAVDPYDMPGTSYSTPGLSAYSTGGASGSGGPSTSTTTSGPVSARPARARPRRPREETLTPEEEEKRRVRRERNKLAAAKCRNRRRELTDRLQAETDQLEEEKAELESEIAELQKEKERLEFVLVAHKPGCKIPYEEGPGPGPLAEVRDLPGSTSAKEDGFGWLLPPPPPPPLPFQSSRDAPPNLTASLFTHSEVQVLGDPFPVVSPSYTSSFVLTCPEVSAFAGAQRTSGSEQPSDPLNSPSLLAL
# NALP1 inh – inhibitors of NALP1 inflammasome in yeast; S. cerevisiae NALP1/ASC/caspase-1 growth, X-gal OD620, 72 h; inhibition, % at 10 µM; actives 0.61% (n = 280,000); in the data active = inhibition mostly above about 24%, no sharp cut-off; inactive = mostly below about 32%
# An asterisk follows results filed as active; ? = inconclusive; nt = not tested or not shown; ! = repeats disagree. Only some compounds are listed: those with a hit (about 4.3% of all), similar ones and a draw of the others.
SMILES,NR3A LBD binder,UBC13 inh,Yeast superoxide,dFosB activator,NALP1 inh
CC(=O)c1ccc(-c2ccc(C(=O)Nc3nc(-c4ccccn4)cs3)o2)cc1,11*,-32,106,-34,nt
O=[N+]([O-])c1ccc2[nH]nc(-c3ccccc3)c2c1,-8,-8,106,-5,28
CC(Oc1ccc(Cl)cc1Cl)c1nc(-c2ccc(NC(=O)c3ccncc3)cc2)no1 (stereo unspecified),22*,27,151,8,-104
CCn1nc(C)c(NC(=O)/C=C/c2ccc(OC)c(COc3ccc(Cl)cc3Br)c2)c1C,-1,-4,126,207*,13
N#C/C(=C\c1ccc(F)cc1)c1nc(-c2ccco2)cs1,24*,-10,104,-7,40
O=C(Nc1ccc(Cl)cc1)c1ccc2snnc2c1,-34,-9,119,-6,4
CN(C)S(=O)(=O)N1CCN(C(=O)c2cccc(Br)c2)CC1,11*,5,89,5,-6
CCOc1cccc(-c2c(C(=O)N/N=C(\C)c3cccnc3)nnn2-c2nonc2N)c1,0,-5,89,-10,17
O=C1CCCN1CCC(=O)N1CCCC(CO)(Cc2ccccc2)C1 (stereo unspecified),-1,-2,102,-7,-3
COc1ccc(S(=O)(=O)Nc2nc3ccccc3nc2Nc2cccc(C(=O)O)c2)cc1,0,-6,103,6,-9
Cc1ccc(S(=O)(=O)Nc2ccc(NC(=O)c3c(F)c(F)c(F)c(F)c3F)cc2)cc1,15*,-8,103,-10,38
CCOc1ccc(N/C=C/C(=O)c2ccc(OC)cc2)c([N+](=O)[O-])c1,20*,-40,93,-3,-10
COc1ccc(CNC(=O)C2CCN(S(=O)(=O)N3CCCCC3)CC2)c(OC)c1,-4,5,111,-8,2
Cc1noc(C)c1NC(=O)N(C)C[C@H]1Oc2c(NS(=O)(=O)c3cn(C)cn3)cccc2C(=O)N([C@H](C)CO)C[C@@H]1C,0,-16,94,4,nt
CCc1cc(C(=O)OC)c(NC(=O)CN2CCN(C(=O)c3ccco3)CC2)s1,-8,-13,111,-10,12
c1ccc(OCC2CCNCC2)nc1,2,-7,99,-2,0
C=CC(=O)Nc1ccc(CN2C(=O)N(c3c(Cl)c(OC)cc(OC)c3Cl)Cc3cnc(NCCCCN(CC)CC)nc32)cc1,0,63*,84,?,nt
O=C(CCCn1c(=O)[nH]c2ccsc2c1=O)NCc1cccs1,-1,2,86,0,21*
O=C(NNC(=O)c1cccs1)c1cccc(F)c1,-3,-4,96,-1,7
CCN(CC)CCNC(=O)C1CCN(S(=O)(=O)c2c(C)noc2/C=C/c2ccccc2F)CC1,-1,10,106,-21,4
COc1ccc(S(=O)(=O)NC2CCCC2)cc1C(N)=O,0,7,109,-5,0
C/C(=N\Nc1ccc([N+](=O)[O-])cc1)c1cc2ccccc2o1,27*,-112,87,2,-27
N#Cc1ccccc1OCC(=O)Nc1nnc(C2CC2)s1,1,6,97,-8,nt
COc1cccc(C(=O)N2CCC(n3nccc3NC(=O)CCOc3ccccc3)CC2)c1,-1,-9,98,-5,11
O=C(COC(=O)CN1C(=O)NC2(CCCC2)C1=O)Nc1c(Cl)cccc1C(F)(F)F,0,-1,102,1,nt
SMILES,NR3A LBD binder,UBC13 inh,Yeast superoxide,dFosB activator,NALP1 inh
COc1ccc(C(=O)N2CCCC(Nc3ccc(F)c(F)c3)C2)c(OC)n1 (stereo unspecified),-1,10,110,-15,2
CSc1nnc(CSc2cc(C)nc(N(C)C)n2)o1,-2,6,93,0,31
COC(=O)c1sc(NC(=O)/C=C/c2ccccc2Cl)nc1C,19*,-17,88,0,-9
Fc1ccc(-c2csc(Nc3ccccn3)n2)c(F)c1,32*,7,107,5,8
O=C(NS(=O)(=O)c1ccccc1)c1cccc(Br)c1,21*,1,123,5,0
O=C(Nc1ccc2oc(-c3ccc4ccccc4c3)nc2c1)c1ccc2c(c1)OCCO2,10*,-3,114,-7,-3
COc1cc(OC)nc(-n2ncc(Br)c(Br)c2=O)n1,1,nt,79,4,66
CC(=O)Nc1cccc(-c2csc(Nc3ccc(C)cn3)n2)c1,27*,13,111,-11,25
CCCCN(CC)CCNc1c(N2CCN(C(=O)OCC)CC2)c(=O)c1=O,2,-11,107,-2,16
CCOc1c(Br)ccc2c1sc1nc[nH]c(=O)c12,-4,2,90,-21,14
Cc1nnc(SCC(=O)Nc2ccc(-c3nc4ccccc4s3)cc2)s1,30*,nt,88,-3,14
Cc1ccc(-n2c(=O)c3sccc3n(Cc3cc(=O)n4ccccc4n3)c2=O)cc1F,nt,10,105,nt,1
Cc1c(Cl)ccc2c1NC(=O)[C@]21N[C@@H](Cc2ccccc2)[C@H]2C(=O)N(c3ccc(F)cc3)C(=O)[C@H]21,13*,8,94,-16,0
COc1ccc(CNCCS(=O)(=O)NN2CCOCC2)cc1,17*,nt,116,1,nt
Cc1cc2nc(CS)[nH]c2cc1C,0,-15,97,-14,-10
O=c1c2ccccc2nc(COc2ccccc2)n1/N=C/c1c[nH]c2ccccc12,25*,0,102,5,25
O=C(CN1C(=O)NC2(CCCC2)C1=O)Nc1ccc(F)c(Cl)c1,2,0,94,0,2
NC(=O)Cn1cnc2c(nnn2-c2cccc(Cl)c2)c1=O,-1,7,91,-1,9
COc1ccc2[nH]cc(/C=C/c3cc[n+](C)cc3)c2c1,2,-191,99,1,-53
C=CCSc1nc(Oc2ccccc2)c2sccc2n1,15*,-4,123,-2,-11
Cc1cccnc1Nc1nc(-c2ccc(O)cc2)cs1,30*,4,115,-19,0
CS(=O)(=O)c1ccc2nc(NC(=O)c3ccc(NS(=O)(=O)c4cccc([N+](=O)[O-])c4)cc3)sc2c1,16*,-8,94,?,nt
CCOC(OCC)c1nc(N)[nH]c(=O)c1CCCCc1ccccc1,-1,nt,nt,-6,nt
O=C(NN=Cc1ccc(O)cc1)C(=O)NN=Cc1ccc(O)cc1,8,nt,nt,12,nt
O=C1/C(=C\c2ccc(O)c(O)c2)C(c2ccccc2)=NN1c1ccccc1,12*,nt,nt,-15,-5
CCNc1nc(SCC(=O)Nc2ccc(Cl)c(Cl)c2)nc(N(C)C)n1,10*,-6,106,-3,9

# Screening results: PubChem, several laboratories
